# Results reported in PubChem BioAssay AID651640 (Broad Institute, 2012).
# Screen size: about 350,000 compounds; about 6,000 (1.7%) were called active. Another 5% or so got no clear call; they are omitted. The sample as a whole holds a higher share of actives than the screen did. A number with no mark means an inactive call. Rule as the data show it: active = CPE inhibition above about 20% (passing the limit was not always enough); inconclusive = no clear call, values can overlap the other calls; tested in BHK-21 cells.
# Assay: protection of cells from dengue 2 killing – plate reader, single concentration, primary screen (AID 651640);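 also: 0% = median of neutral control wells and 100% = median of positive control wells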
# Details: DENV2-infected cells, cytopathic effect rescue, at 9.99 µM, stronger effect = higher value
row,SMILES,CPE inhibition
1,CCNC(=O)C[C@@H]1CC[C@H]2[C@@H](COc3ccc(NC(=O)Cc4cccs4)cc3C(=O)N2C)O1,-0.188%
2,COc1ccc(-c2cn(CC[C@@H]3CC[C@@H](NC(=O)CCN4CCCCC4)[C@@H](CO)O3)nn2)cc1,-1.31%
3,O=C(NCc1ccncc1)c1ccc(NS(=O)(=O)c2cccc([N+](=O)[O-])c2)cc1,-0.812%
4,CCCNC(=O)C[C@H]1CC[C@H]2[C@@H](COC[C@H](O)CN2C(=O)Nc2c(C)noc2C)O1,40.9% (active)
5,COc1ccc2c3c(n(C)c2c1)[C@H](CO)N(C(=O)CC1CC1)CC31CCN(Cc2nccs2)CC1,-5.74%
6,C[C@H](O)C#Cc1ccc2c(c1)O[C@H](CN(C)Cc1cccnc1)[C@H](C)CN([C@H](C)CO)S2(=O)=O,9.35%
7,C[C@@H]1CN([C@H](C)CO)C(=O)c2cc(-c3ccccc3F)cnc2O[C@H]1CN(C)C(=O)CN(C)C,-0.853%
8,O=C(N[C@@H]1C=C[C@@H](CC(=O)N2CCOCC2)O[C@H]1CO)c1ccccn1,-8.41%
9,COCC(=O)Nc1ccc2c(c1)[C@@H]1C[C@@H](CC(=O)N3CCN(C)CC3)O[C@H](CO)[C@@H]1O2,2.6%
10,CCN(CC)S(=O)(=O)c1ccc(OC)c(NC(=O)CCc2c(C)noc2C)c1,-4.63%
11,COc1ccc2c3c([nH]c2c1)[C@H](CO)N(Cc1cccc(F)c1)CC31CCN(CC2CC2)CC1,-32.6%
12,CCC(=O)N1CC2(CN(C(=O)Nc3ccccc3F)C2)c2c([nH]c3cc(OC)ccc23)[C@H]1CO,10.3%
13,O=C(OCC(=O)N1CCOCC1)c1ccc(N2CCOCC2)c([N+](=O)[O-])c1,2.84%
14,O=c1[nH]c(-c2ccccc2)cn1C1CCN(Cc2ccc(-c3nc4ccc(F)cc4nc3-c3ccccc3)cc2)CC1,33.2% (active)
15,CN(C)C(=O)C[C@@H]1C=C[C@H](NC(=O)Nc2cccc(F)c2)[C@H](CO)O1,-10%
16,CO[C@H]1CN(C)C(=O)c2ccc(NC(=O)c3nc4ccccc4s3)cc2OC[C@H](C)N(Cc2cccnc2)C[C@@H]1C,3.73%
17,CC(=O)N(C)C[C@@H]1Oc2ncc(C#Cc3ccc(F)cc3)cc2C(=O)N([C@H](C)CO)C[C@@H]1C,28.5% (active)
18,O=C(c1ccccc1F)N1CC(=O)N2[C@H](CO)[C@H](c3ccc(-c4cccnc4)cc3)[C@H]2C1,8.17%
19,Cc1noc(C)c1NC(=O)N(C)C[C@@H]1Oc2ccc(NC(=O)Nc3cccc4ccccc34)cc2CC(=O)N([C@@H](C)CO)C[C@H]1C,3.02%
20,C[C@@H]1CN([C@H](C)CO)C(=O)Cc2cc(NC(=O)Nc3cccc4ccccc34)ccc2O[C@@H]1CN(C)Cc1ccc(C(=O)O)cc1,-18.4%
21,O=C1CC2(CCCCC2)Oc2ccc(OCC(=O)N3CCOCC3)cc21,2.58%

row,SMILES,CPE inhibition
1,C[C@@H]1CN([C@@H](C)CO)C(=O)c2cccc(NC(=O)Nc3ccc(F)cc3)c2O[C@H]1CN(C)C(=O)Nc1ccc(F)cc1,14.7%
2,C[C@H](CO)N1C[C@H](C)[C@@H](CN(C)Cc2ccccn2)Oc2ncc(C3=CCCC3)cc2C1=O,49.6% (active)
3,C[C@H](CO)N1C[C@H](C)[C@H](CN(C)Cc2cccc(C(=O)O)c2)Oc2ncc(-c3ccccc3F)cc2C1=O,5.26%
4,O=C(C1CCC1)N1C[C@@H]2N[C@H](C1)C2c1ccc(-c2cncnc2)cc1 (stereo partly specified),10.6%
5,CO[C@H]1CN(C)C(=O)c2ccc(NC(=O)c3cc(C)on3)cc2OC[C@@H](C)NC[C@@H]1C,-4.45%
6,C[C@@H]1CN([C@@H](C)CO)C(=O)Cc2cc(NC(=O)CCCCCC(=O)Nc3ccccc3N)ccc2O[C@H]1CN(C)C(=O)Nc1ccc(C(F)(F)F)cc1,0.365%
7,Fc1ccc(-c2csc(-c3ccc(C4SCCS4)cc3)n2)cc1F,38.4% (active)
8,CCC(=O)N1C[C@@H](O)COC[C@H]2O[C@H](CC(=O)NCC3CCCCC3)CC[C@@H]21,-3.58%
9,CNC[C@H]1Oc2cc(C#Cc3ccccc3)ccc2S(=O)(=O)N([C@@H](C)CO)C[C@@H]1C,10.6%
10,C[C@@H]1CN([C@@H](C)CO)C(=O)c2cc(NC(=O)Cn3cnnn3)ccc2O[C@H]1CN(C)Cc1ccc(C(F)(F)F)cc1,-5.69%
11,CCCNC(=O)N1C[C@@H](O)COC[C@H]2O[C@@H](CC(=O)NCCCN3CCOCC3)CC[C@@H]21,-1.62%
12,CC(Oc1ccccc1)C(=O)Nc1c2c(nn1-c1ccccc1)CS(=O)C2 (stereo unspecified),2.29%
13,COc1ccc(NC(=S)Nc2ccc(S(N)(=O)=O)cc2)c(C)c1,5.31%
14,COc1ccc(NC(=O)CSc2nc(N)c(-c3ccccc3)c(=O)[nH]2)cc1,15.2%
15,CCCNC(=O)Nc1ccc2c(c1)C(=O)N(C)C[C@@H](OC)[C@H](C)CN(CCC)[C@@H](C)CO2,3.79%
16,CCCNC(=O)[C@H]1[C@H](CO)[C@H]2Cn3c(ccc(-c4cccc(F)c4)c3=O)[C@@H]1N2C(=O)CC,0.06%
17,COc1cccc(NC(=O)CN(C)C(=O)Cc2ccc(Cl)cc2Cl)c1,-4.12%
18,CN1C(=O)c2cc(NC(=O)C3CC3)ccc2OC[C@@H]2O[C@@H](CC(=O)NCC3CCCCC3)CC[C@@H]21,-7.29%
19,Cc1noc(C)c1NC(=O)Nc1ccc2c(c1)C(=O)N([C@H](C)CO)C[C@@H](C)[C@@H](CN(C)Cc1ccccc1)O2,33.6% (active)
20,O=C(NC[C@@H]1N[C@@H](CO)[C@H]1c1ccc(-c2cccnc2)cc1)c1cccc(F)c1,41.5% (active)
21,Cc1ccc(C2Nc3ccccc3C(=O)N2CCN2CCNC2=O)cc1 (stereo unspecified),-0.485%

row,SMILES,CPE inhibition
1,CCOc1ccc(/C=C/C(=O)N(CC)CC(=O)NCc2cccs2)cc1OC,67.5% (active)
2,COc1ccc(NC(=O)N(C)C[C@H]2OCCCC[C@H](C)Oc3ccc(NC(=O)c4ccncc4)cc3C(=O)N([C@H](C)CO)C[C@@H]2C)cc1,21.4% (active)
3,CO[C@H]1CN(C)C(=O)c2ccc(NC(=O)Nc3c(C)noc3C)cc2OC[C@@H](C)NC[C@H]1C,1.98%
4,CS(=O)(=O)N1[C@H](C#N)[C@H](c2ccc(C#CC3CC3)cc2)[C@H]1CO,4.72%
5,COc1cc(C(=O)OCCCN2CCOCC2)cc(OC)c1OC,49.2% (active)
6,CCOC(=O)[C@]12CCCC=C1N(Cc1ccc3c(c1)OCO3)C(=O)[C@H](CC(=O)NCc1cccs1)C2,66.5% (active)
7,O=C(C[C@@H]1C[C@@H]2c3cc(NC(=O)CC4CC4)ccc3O[C@@H]2[C@@H](CO)O1)NCCN1CCCCC1,1.09%
8,Cc1ccc(S(=O)(=O)Nc2ccc3c(c2)C(=O)N(C)[C@H]2CC[C@H](CC(=O)O)O[C@H]2CO3)cc1,4.91%
9,CCC(=O)Nc1ccc2c(c1)C(=O)N(C)C[C@H](OC)[C@H](C)CN(C(=O)c1ccccc1F)[C@@H](C)CO2,23.7% (active)
10,C/C=C/c1cccc(-c2nc(C(=O)NCCN3CCCCC3)cc3c2[C@@H](CCO)N([S@](=O)C(C)(C)C)C3)c1,8.26%
11,C[C@@H]1CN([C@@H](C)CO)S(=O)(=O)c2ccc(-c3ccccc3F)cc2O[C@H]1CN(C)Cc1cncnc1,-7.02%
12,O=C(Nc1ccccc1)N[C@@H]1CC[C@H](CCNS(=O)(=O)c2ccccc2F)O[C@@H]1CO,-0.044%
13,COc1ccccc1NC(=O)N[C@H]1CC[C@H](CCn2cc(-c3cccnc3)nn2)O[C@@H]1CO,7.27%
14,COc1cccc(-c2ccc([C@H]3[C@H](CO)N4CCCCN(S(=O)(=O)c5cccs5)C[C@@H]34)cc2)c1,-2.61%
15,COC(=O)C[C@@H]1CC[C@@H]2[C@H](COc3ccc(NS(=O)(=O)c4ccccc4F)cc3C(=O)N2C)O1,1.86%
16,CS(=O)(=O)N1CC2(C1)[C@H](c1ccccc1)[C@@H](CO)N2C(=O)c1ccccc1,0.143%
17,C[C@@H]1CCCCO[C@H](CN(C)C(=O)NC2CCCCC2)[C@H](C)CN([C@H](C)CO)C(=O)c2cc(NC(=O)Nc3ccc(F)cc3)ccc2O1,-5.97%
18,O=S(=O)(c1ccccc1)N1CC[C@@H]2[C@@H](CO)Nc3ccc(-c4ccccc4F)cc3[C@@H]21,16.3%
19,COCC(=O)N1[C@H](CNC(=O)c2ccccn2)[C@H](c2ccccc2)[C@@H]1CO,35.1% (active)
